In the library only some 12% were active in any assay of this set; here they are far more common.
BAZ2B block: inhibitors of human BAZ2B bromodomain; AlphaScreen BAZ2B-H3K14Ac peptide displacement; Potency, µM (top dose mostly 114 µM), actives largely listed as inhibitors; AID 504333; 360,000 compounds, 4.4% hits; also: nearly all actives have a fitted effect of over 60% in size
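AlphaScreen displacement: compounds (up to 110uM) incubated 30 min at room temperature with a preformed 50 nM BAZ2B/50 nM biotinylated H3K14Ac peptide complex in PBS pH 7.4 with Tween-20. Donor and acceptor beads at 10 ug/mL final added, 20 min light-protected before reading.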
L3MBTL1 inh: L3MBTL1 (human) inhibition | AID 485360 | Potency, µM (highest dose often 57.1 µM), usual class: inhibitors | 230,000 compounds, 0.66% hits | AlphaScreen L3MBTL1–H3K9me1 peptide binding; also: nearly all actives have a fitted effect of over 60% in size
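L3MBTL1 (50 nM) pre-complexed 30 min with biotinylated H3(1-15)K9me1 peptide (75 nM), then compounds added for 30 min at room temperature; AlphaScreen streptavidin donor/nickel chelate acceptor beads (10 ug/mL final) read after 30 min dark incubation.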
Sfp PPTase inh: inhibitors of Bacillus subtilis Sfp phosphopantetheinyl transferase | Biochemical Sfp PPTase activity, qHTS | Potency, µM, most hits filed as inhibitors | 310,000 compounds, 3.5% hits;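 also: the enzyme is Sfp with the accession as filed and its product quenches rhodamine fluorescence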
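Step 1, compound plus 15 nM Sfp-PPTase, 15 min, room temperature. Step 2, add rhodamine-CoA (5 uM) and BHQ-2-YbbR (12.5 uM). Step 3, read 525/598 nm fluorescence at 0 and 30 min.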
G9a inh: G9a (human) methyltransferase inhibition. G9a H3K9 monomethylation, AlphaScreen, 2 h. Potency, µM (highest dose often 102 µM), most hits filed as inhibitors. 350,000 compounds, 8.8% hits; also: nearly all actives have a fitted effect of over 75% in size
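Quantitative HTS format: methyltransferase activity on a biotin-tagged H3K9 peptide is measured by AlphaScreen, using a rabbit anti-monomethyl-H3K9 antibody with streptavidin donor and anti-IgG acceptor beads. Final levels are 20 nM enzyme, 500 nM peptide, 20 uM SAM; 2 h RT.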
JMJD2A Tudor: JMJD2A Tudor domain (human) inhibition. 390,000 compounds, 4.4% hits. Potency, µM (top dose mostly 114 µM), actives largely listed as inhibitors. AlphaScreen JMJD2A-Tudor / H3K4me3 peptide binding. AID 504339; also: nearly all actives have a fitted effect of over 50% in size
HP1b binding inh: inhibitors of HP1-beta chromodomain binding to methylated histone tails; Potency, µM (doses to about 114 µM), actives largely listed as inhibitors; AlphaScreen HP1-beta / biotin-H3K9me3 peptide binding; 390,000 compounds, 0.56% hits; P83916; also: nearly all actives have a fitted effect of over 70% in size
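HP1-beta protein (50 nM final) preincubated 30 min at room temperature with biotinylated H3(1-18)K9me3 peptide (50 nM) in PBS pH 7.4, 0.01% Tween-20, then compound added for 30 min. AlphaScreen streptavidin donor/nickel chelate acceptor beads (10 ug/mL final), 30 min dark, luminescence read.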
Hits are given with their value; n = inactive; u = inconclusive; x = not tested or not shown; ! = not active in a repeat; [ ] = remark or other dose. Calls follow the shape of the dose curve; as a rule, active = well fitted curve in the direction sought with a large enough effect; inconclusive = small, poorly fitted or top-dose-only effect, or another doubt; inactive = no such curve, though single readings can be large; an effect the other way counts as inactive or inconclusive.

SMILES	BAZ2B block	L3MBTL1 inh	Sfp PPTase inh	G9a inh	JMJD2A Tudor	HP1b binding inh
CC(C)NS(=O)(=O)c1ccc2c(c1)oc(=O)n2C	n	n	n	n	n	n
O=C1C=C2C=CC3C[C@@]2(O1)C1CCCCN31 (stereo partly drawn)	x	x	n	n[2.33 µM]	x	x
Cc1ccccc1-n1c(/C=C/c2ccc(N(C)C)cc2)nc2ccccc2c1=O	22µM	x	x	n	22µM	n
COc1ccc(NC(=O)N2CC[C@@]3(CCCN(C(=O)Oc4ccccc4)C3)C2)cc1	x	x	n	n[12.7 µM]	x	x
Cc1ncc2n1-c1ccc(Cl)cc1C(c1ccccc1F)=NC2O (stereo not drawn)	x	x	n	x	x	x
CCC(C)N1C(=O)/C(=C\c2cnc(N(C)C)nc2)C(=O)NC1=S (stereo not drawn)	u	n[11.4 µM]	50µM	7.9µM	u	n
CCCCN1C(=O)NC(=O)/C(=C/c2cnc(SC)nc2)C1=O	n	n	25µM	10µM	u	n
CC1(O)C[C@]2(C)N(O)C3CCCC[C@@H]3N2O1 (stereo partly drawn)	n	n	n	u	n	n
COc1ccc(CNCCc2c[nH]c3ccccc23)c(OC)c1OC	n	n	n	u	n	n
O=C1CSC(c2ccccc2Cl)c2cc(Cl)ccc2N1 (stereo not drawn)	x	x	n	n	x	x
CSc1ncc(/C=C2/C(=O)NC(=O)N(C3CCCCC3)C2=O)cn1	u	n	40µM	u	u	n
c1ccc(N2CCC3(CCNCC3)CC2)nc1	x	x	n	n[12.7 µM]	x	x
O=P(O)(O)c1ccccc1OCCOCCOCCOCCOc1ccccc1P(=O)(O)O	n	x	n	10µM	n	n
c1ccc2nc3ccccc3nc2c1	n	n	n	45µM	n	n
CCCCCCCCCC[n+]1cccc([C@@H]2CCCN2C)c1	x	x	56µM	x	x	x
CC1(C)C(=O)C=C[C@@]2(C)C1=C(O)C(=O)[C@@]1(C)C2CC[C@@]2(C)C(c3ccoc3)C[C@H]3O[C@@]321 (stereo partly drawn)	x	x	n	n[2.33 µM]	x	x
CCOc1cc(CNCCc2cccc(F)c2)ccc1OC	45µM	x	n	22µM	1.4µM	71µM
c1csc(CN2CCC3(CCNCC3)CC2)n1	x	x	n	n[12.7 µM]	x	x
COc1cc(/C=C2\C(=O)NC(=O)N(c3ccccc3)C2=O)c([N+](=O)[O-])cc1OC	n	n	40µM	10µM	n	n
CCOc1ccc(-c2nc3ccc(-c4nc5ccc(N6CCN(C)CC6)cc5[nH]4)cc3[nH]2)cc1	x	x	u	13µM	x	x
CCOC(=O)Cn1c(C)[n+](C)c2cc(Cl)c(Cl)cc21	n	n	n	45µM	28µM	n
Cc1nn(CCc2n[nH]c(=S)n2-c2cccc(Cl)c2)c(C)c1[N+](=O)[O-]	n	x	n	1.1µM	45µM	n
Cc1ccccc1-n1c(/C=C/c2c(C)[nH]c3ccccc23)nc2ccccc2c1=O	n	x	x	n	n	n
CN1/C(=C\C=C\C2=[N+](C)c3ccc4ccccc4c3C2(C)C)C(C)(C)c2ccccc21	4.5µM	16µM	16µM	10µM	x	x
CNC(C(=O)c1ccccc1)C(OC)c1ccc(C)cc1 (stereo not drawn)	n	n	n	45µM	n	n
SMILES	BAZ2B block	L3MBTL1 inh	Sfp PPTase inh	G9a inh	JMJD2A Tudor	HP1b binding inh
C[C@]12CC[C@H]3[C@@H](CC[C@@]45O[C@@H]4C(=O)C(C#N)C[C@]35C)[C@@H]1CC[C@@H]2O (stereo partly drawn)	x	x	n	n[12.7 µM]	x	x
O=C(O)c1cc([N+](=O)[O-])cc([N+](=O)[O-])c1O	x	x	n	x	x	x
C=CCN(CC#CCOc1ccccc1OC)CC=C	50µM	n[11.4 µM]	u	18µM	x	x
O=[N+]([O-])c1cc(O)c(O)c([N+](=O)[O-])c1	u	n	u	7.9µM!	n	n
Cn1c(=O)n(C)c2cc(CNCCc3ccccc3)ccc21	n	x	x	n	n	n
CCCCOP(=O)(OCCCC)C(Nc1ccc(C(=O)OCC)cc1)c1ccncc1 (stereo not drawn)	n	x	n	n	n	n
COc1ccc(CCNCc2ccc(OC)c(OC)c2OC)cc1	79µM	x	n	14µM	3.2µM	u
Cn1cc(/C=C2\C(=O)NC(=O)N(c3ccccc3)C2=O)c2ccccc21	n	x	n	n	n	n
O=[N+]([O-])c1cc(-n2cnnn2)c(O)c([N+](=O)[O-])c1	n	n	n	50µM	n[11.4 µM]	n
COC(=O)c1ccc2ccn(CC(=O)NC(C)C)c2c1	n	n	n	u	n	n
CN(C)c1ncc(/C=C2/C(=O)NC(=S)N(C3CCCCC3)C2=O)cn1	u	n	45µM	x	x	x
COc1ccc(CCNC(C)CCc2ccc(OC)cc2)cc1 (stereo not drawn)	u	x	n	u	n	n
CC(NS(=O)(=O)c1ccc(CCC(=O)N2CCN(C)CC2)cc1)c1ccccc1 (stereo not drawn)	n	x	n	n[12.7 µM]	n	n
O=C1CC=C2C3CC4N(CCC45c4cc(O)c(O)cc4N1C25)CC3=CCBr (stereo not drawn)	x	x	x	x	3.5µM	u
CSCC[C@H](NC(=O)[C@@H](NC(=O)CNC(=O)[C@H](CC(=O)O)NC(=O)[C@H](CCSC)NC(=O)[C@@H](N)Cc1ccc(O)cc1)[C@@H](C)O)C(=O)N[C@@H](CO)C(=O)N[C@@H](CCC(N)=O)C(=O)N[C@H](C(=O)O)C(C)C	x	x	n	x	x	x
COc1ccccc1CCNCc1ccc(OC)c(OC)c1OC	40µM	n	u	x	20µM	n
Brc1cccc(CNCCc2ccc3c(c2)OCO3)c1	56µM	n	u	x	22µM	n
CC1(C)N(O)C2CCCCC2N1O (stereo not drawn)	n	n	56µM	8.9µM	2.8µM	n
CC1CC2OC2/C=C\C=C/C(=O)Cc2c(Cl)c(O)cc(O)c2C(=O)O1 (stereo not drawn)	x	x	n	u	x	x
COc1ccc(-n2c(/C=C/c3ccc(O)c(O)c3)nc3ccccc3c2=O)cc1	u	x	n	32µM	u	n
CCOC(OCC)P(=O)(O)CCCN	x	x	n	n	x	x
CCCOc1ccccc1NP(=O)(Oc1ccccc1)Oc1ccccc1	n	x	n	n	n	n
CC(=O)Nc1ccc(Nc2c(CCC(C)C)c(C)c(C#N)c3nc4ccccc4n23)cc1	n	x	x	n	n	n
CC[N@+]1(C)CCC[C@@H](OC(=O)C(O)(c2ccccc2)c2ccccc2)C1	x	x	n	n[21.5 µM]	x	x
CSc1ncc(/C=C2/C(=O)NC(=O)N(C)C2=O)cn1	n	n	n	x	n	n
COc1cc(/C=C2\C(=O)NC(=O)N(c3ccccc3)C2=O)cc(OC)c1O	u	x	22µM	u	n	n
Cc1ccccc1-n1c(-c2ccc([N+](=O)[O-])cc2)nc2ccccc2c1=O	n	n	n	71µM	n	n
Cn1c(=O)oc2cc(S(=O)(=O)NCc3cccnc3)ccc21	n	x	79µM	x	n	n
